Test results taken from PubChem BioAssay (NCI).
Compounds without any hit were thinned out: in the full panel of roughly 83,000, 20% have a hit.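 Testing used 96-well plates and a 48-hour single-concentration exposure. Example: -40 means 40% of the starting cells died.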 Unmarked numbers belong to inactive results. Calls of active or inactive are those of the source. How the source made its calls: active means growth percent below 10; inactive means the rest.

Tests used:
Assay in all cases: NCI-60 one-dose screen, 48 h (100 = growth as untreated, 0 = no growth, -100 = all killed)
Settings in all cases: 10 µM
DU-145 prostate = tested on: DU-145 prostate
K-562 leukemia = tested on: K-562 leukemia
MALME-3M melanoma = tested on: MALME-3M melanoma
MDA-MB-231 breast = tested on: MDA-MB-231 breast
RXF 393 renal = tested on: RXF 393 renal
SF-268 CNS = tested on: SF-268 CNS
SF-295 CNS = tested on: SF-295 CNS
SF-539 CNS = tested on: SF-539 CNS
UACC-257 melanoma = tested on: UACC-257 melanoma
M14 melanoma = tested on: M14 melanoma
HCT-15 colon = tested on: HCT-15 colon
HT29 colon = tested on: HT29 colon
SNB-75 CNS = tested on: SNB-75 CNS
SNB-19 CNS = tested on: SNB-19 CNS
U251 CNS = tested on: U251 CNS
PC-3 prostate = tested on: PC-3 prostate
SK-MEL-5 melanoma = tested on: SK-MEL-5 melanoma
UACC-62 melanoma = tested on: UACC-62 melanoma
LOX IMVI melanoma = tested on: LOX IMVI melanoma
SK-MEL-28 melanoma = tested on: SK-MEL-28 melanoma

| Compound | growth (DU-145 prostate) | growth (K-562 leukemia) | growth (MALME-3M melanoma) | growth (MDA-MB-231 breast) | growth (RXF 393 renal) | growth (SF-268 CNS) | growth (SF-295 CNS) | growth (SF-539 CNS) | growth (UACC-257 melanoma) | growth (M14 melanoma) | growth (HCT-15 colon) | growth (HT29 colon) | growth (SNB-75 CNS) | growth (SNB-19 CNS) | growth (U251 CNS) | growth (PC-3 prostate) | growth (SK-MEL-5 melanoma) | growth (UACC-62 melanoma) | growth (LOX IMVI melanoma) | growth (SK-MEL-28 melanoma) |
| --- | --- | --- | --- | --- | --- | --- | --- | --- | --- | --- | --- | --- | --- | --- | --- | --- | --- | --- | --- | --- |
| C=CC(=O)Nc1ccc(C(=O)/C=C/c2ccc(N(C)CCF)cc2)c(O)c1 | -51.2% (active) | 9.77% (active) | -50.1% (active) | 17% | -82.4% (active) | -19.7% (active) | -4.58% (active) | -81.5% (active) | -61.6% (active) | -56.3% (active) | -52% (active) | -61.4% (active) | -8.38% (active) | -15.6% (active) | -94.7% (active) | 6.54% (active) | -90.7% (active) | -42.6% (active) | -81% (active) | -77.8% (active) |
| CN(CCF)c1ccc(/C=C/C(=O)c2ccc(N)cc2O)cc1 | 69.6% | 51.4% | 102% | 95.7% | 82.8% | 93.7% | 80.4% | 83.5% | 96.6% | 107% | 49.8% | 42.8% | 102% | 84.1% | 70.3% | 86.5% | 68.1% | 90.1% | 78.9% | 101% |
| COc1cc(-c2nc3cc(Cl)c(Cl)cc3[nH]2)ccc1OCc1nnc(-c2ccc(Br)cc2)o1 | 47.2% | 6.47% (active) | -78.2% (active) | -38.9% (active) | -77.7% (active) | 38.6% | -46.1% (active) | -92.4% (active) | 4.56% (active) | -9.79% (active) | 3.31% (active) | 10% | -58.8% (active) | 41.5% | 1.03% (active) | -15.8% (active) | 3.12% (active) | -42.1% (active) |  |  |
| COC[C@@H](CC(C)C)N=C1NC(=O)/C(=C/c2ccc3ncoc3c2)N1 | 22.6% | 14.4% | 32.5% | 12.3% | -8.35% (active) | 22% | 34.4% | -5.08% (active) | 11.5% | 41% | 1.92% (active) | 8.17% (active) | -9.28% (active) | 17.5% | 16.4% | 42.4% | 3.83% (active) | -27.3% (active) | 6.76% (active) | 0.832% (active) |
| COc1ccc(N2N=C(c3ccc4c(c3)OCCO4)CC2c2cccc(NC(=O)CCCNS(=O)(=O)c3ccc(F)cc3)c2)cc1 (stereo not given) | 91.5% | 56% | 79.7% | 69.2% | 68.1% | 56.2% | 65.2% | 77.7% | 88% | 81.9% | 67.5% | 84.4% | 42.4% | 69.3% | 75.4% | 52% | 64.2% | 61.8% | 72.5% | 81.5% |
| O=C(NC(=S)N1CCN(c2ncnc3c2cnn3-c2ccccc2)CC1)c1ccc(Cl)cc1 | 81.1% | 61.5% | 56.1% | 57.1% | 43.1% | 41.2% | 34.2% | 11.2% | 83.8% | 79.9% | 52.3% | 79.1% | 2.35% (active) | 28.2% | 38.3% | 47.3% | 76.3% | 68.9% | 14.3% |  |
| C/C(=C\CC/C=C(\C)CC/C=C(\C)CC[C@@H](O)C(C)(C)O)CC/C=C(\C)CC[C@@H](O)C(C)(C)O | 63.7% | 10.4% | 44.8% | 61.4% | 16.5% | 57.5% | 9.52% (active) | 43% | 21.1% | 22.7% | 21.1% | -67% (active) | 70.2% | 61.4% | 33.2% | 7.84% (active) | -16.3% (active) | 46.2% | 28.7% | 38% |
| O=C(CN1CCN(c2ncnc3c2cnn3-c2ccccc2)CC1)Nc1nncs1 | -96.1% (active) | 10.6% | -67.3% (active) | 29.7% | -71.3% (active) | -34.4% (active) | -31.4% (active) | -88.2% (active) | 54.3% | 4.82% (active) | -30.7% (active) | -61.5% (active) | -75% (active) | 58.4% | -72.5% (active) | -36.1% (active) | 29.4% | 17.4% | -87.4% (active) | 72.3% |
| CN(C(=O)c1ccc(C(F)(F)F)cc1C(F)(F)F)c1sc2c(c1C#N)CCC(=O)C2 | 103% | 6.49% (active) | 99% | 71.1% | 7.86% (active) | 85% | 65.1% | -37.6% (active) | 99% | 73.9% | 10.4% | 106% | 105% | 88.7% | -11.7% (active) | 0.435% (active) | 25.9% | 55.7% | 29.2% | 106% |
| CS(=O)(=O)Nc1ccc(-c2ccc3c(c2)ncn3-c2ccc(NC(=O)Nc3ccc(Br)cc3)cc2)cc1 | 29.8% | 4.89% (active) | -20.2% (active) | 13.6% | -16.8% (active) | 26.4% | -38.3% (active) | -34.5% (active) | -16.9% (active) | 4.32% (active) | 8.63% (active) | 7.09% (active) | 21.4% | 16.6% | 3.88% (active) | 10.4% | -86.2% (active) | -35.6% (active) | 1.1% (active) |  |
| COc1cccc(/C=N/NC(=O)c2ccc3nc(-c4ccc(Cl)cc4)[nH]c3c2)c1O | -96.1% (active) | -37.2% (active) | -96.3% (active) | -72.8% (active) | -96.5% (active) | -79% (active) | -91.3% (active) | -99% (active) | -83.8% (active) | -79.5% (active) | 4.8% (active) | -79.7% (active) | -81.8% (active) | -98.6% (active) | -90.8% (active) | -55.1% (active) | -98% (active) | -92% (active) | -97.2% (active) | -98.3% (active) |
| COc1ccc(-c2ccc(/C=N/NC(=O)c3[nH]c4ccc(Br)cc4c3-c3ccccc3)o2)cc1 | 75.5% | 10.5% | 47% | 52.6% | 16.8% | 37.9% | 4.48% (active) | -14.1% (active) | 63.2% | 17% | 26.4% | 55.1% | 33% | 57.6% | 26.2% | 55.1% | 30.3% | 30.4% | 26.7% |  |
| Cc1cc(C(F)(F)F)ccc1C(=O)Nc1sc2c(c1C#N)CCC(=O)C2 | 20.3% | 2.39% (active) | -82.5% (active) | -73.4% (active) | -64.9% (active) | 17.1% | -25.5% (active) | -79.9% (active) | -39.5% (active) | -59.2% (active) | -69.5% (active) | -27.8% (active) | -5.51% (active) | -2.98% (active) | 12% | 4.6% (active) | -98.9% (active) | -81.3% (active) | 2.84% (active) | -83.9% (active) |
| O=c1cc(-c2ccccc2)oc2cc(OCCCNCc3ccccc3)cc(O)c12 | 13.2% | -20.1% (active) | -94.3% (active) | -43.1% (active) | -56.7% (active) | 25.2% | -81.8% (active) | -97.3% (active) | -69.7% (active) | -76% (active) | -67.1% (active) | -59.7% (active) | 23.9% | 48.2% | -79.8% (active) | -0.767% (active) | -99.6% (active) | -55.7% (active) | -97.8% (active) | -88.8% (active) |
| CN1C(=O)/C(=C/c2ccc3ncsc3c2)NC1=NC12CC3CC(CC(O)(C3)C1)C2 | 12.2% | 11.9% | -15% (active) | 0.441% (active) | -22.7% (active) | 24.5% | 14.1% | -32.1% (active) | -17% (active) | 36.9% | -7.12% (active) | 3.87% (active) | 25.9% | 16.3% | 16.4% | 16.8% | -90.7% (active) | -7.72% (active) | -52.8% (active) | -18.4% (active) |
| COc1csc(/C=N/NC(=O)c2[nH]c3ccc(Br)cc3c2-c2ccccc2)c1 | 7.13% (active) | 4.06% (active) | 30.9% | 3.77% (active) | 23.3% | 23.5% | -10.2% (active) | -39.8% (active) | 34.8% | 11.5% | 0.545% (active) | -30.8% (active) | 4.17% (active) | 29.1% | 9.71% (active) | 14.9% | -37.2% (active) | 20.3% | 12.6% | 35.3% |
